About 500 (1.3%) of roughly 39,000 compounds were called active. This is one part of a sample in which actives are shown more often than they occur.

This assay concerns S. aureus RN4220. The experiment in a line: growth inhibition call (relative growth <= 0.2). As to conditions: 50 µM.
As for `O=C(N[C@@H](c1cccnc1)c1ccc2c(c1)OCO2)C1CCN(CCOc2ccc(Cl)cc2Cl)CC1`, the growth inhibition call was “active”.

As for `CC(C)[Si](C#CCCCC#N)(O[C@H](c1ccccc1)c1cn(Cc2cccc(Cl)c2)nn1)C(C)C`, the growth inhibition call is “active”.

On to `COc1ccc(NC(=O)N(C)C[C@@H]2OCCCC[C@H](C)Oc3ccc(NS(=O)(=O)c4ccc(C)cc4)cc3C(=O)N([C@H](C)CO)C[C@H]2C)cc1`, for which the growth inhibition call is “inactive”.

`CC(C)NC(=O)Nc1ccc2c(c1)CC(=O)N([C@H](C)CO)C[C@@H](C)[C@@H](CN(C)C(=O)NC1CCCCC1)O2`: the growth inhibition call was “inactive”.

As to `C[C@@H]1CN([C@@H](C)CO)C(=O)c2cc(NC(=O)Nc3ccc(C(F)(F)F)cc3)ccc2O[C@@H](C)CCCCO[C@H]1CN(C)Cc1ccc(C(=O)O)cc1`, the growth inhibition call was “inactive”.

For `CC(C)NC(=O)N(C)C[C@@H]1Oc2cc(C#Cc3ccc(F)cc3)ccc2S(=O)(=O)N([C@H](C)CO)C[C@H]1C`, the growth inhibition call was “inactive”.

On to `C[C@H]1CN([C@@H](C)CO)C(=O)Cc2cc(NS(=O)(=O)c3cccs3)ccc2O[C@@H]1CN(C)C(=O)Nc1cccc2ccccc12`, for which the growth inhibition call was “inactive”.

Turning to `COc1ccc(S(=O)(=O)N2C[C@H](O)COC[C@H]3O[C@H](CC(=O)NCCN4CCCCC4)CC[C@@H]32)cc1`, the growth inhibition call was “inactive”.

`Cc1noc(C)c1NC(=O)Nc1ccc2c(c1)CC(=O)N([C@H](C)CO)C[C@H](C)[C@H](CN(C)C(=O)Nc1ccc(C(F)(F)F)cc1)O2`: the growth inhibition call was “inactive”.

With `C[C@H]1CN([C@@H](C)CO)C(=O)c2cc(NS(C)(=O)=O)ccc2O[C@@H]1CN(C)C(=O)Nc1ccc(F)cc1`, the growth inhibition call is “inactive”.

Regarding `C[C@@H]1CN([C@H](C)CO)C(=O)c2c(c3ccccc3n2C)-c2ccccc2CO[C@@H]1CN(C)C(=O)c1cc(Cl)cc(Cl)c1`, the growth inhibition call was “inactive”.

For the compound `CC(=O)O[C@@H]1CC[C@@]2(C)[C@@H](CC[C@]3(C)[C@@H]2C(=O)C=C2[C@@H]4[C@@H](C)[C@H](C)CC[C@]4(C)CC[C@]23C)[C@@]1(C)C(=O)O`, the growth inhibition call was “active”.

Take `C[C@H](CO)N1C[C@H](C)[C@H](CN(C)C(=O)Nc2ccccc2)OCCCC[C@H](C)Oc2ccc(NC(=O)Nc3ccc(F)cc3)cc2C1=O`: the growth inhibition call was “inactive”.

For the compound `COCCNC(=O)C[C@H]1CC[C@H]2[C@@H](COC[C@@H](O)CN2S(=O)(=O)c2ccccc2C)O1`, the growth inhibition call was “inactive”.

For the compound `Cc1ccc(C(=O)Oc2ccc(/C=N/c3cccs3)cc2)cc1`, the growth inhibition call was “inactive”.

Take `Cn1nnnc1SCC1=C(C(=O)[O-])N2C(=O)C(NC(=O)C(O)c3ccccc3)C2SC1.[Na+]` (centres undefined): the growth inhibition call is “active”.

For the compound `COc1ccc2c3c([nH]c2c1)[C@@H](CO)N(Cc1ccc(cc1)Cl)C[C@]13CN(CCc2ccccc2)C1`, the growth inhibition call was “active”.

Consider `CN(C)C1C(O)=C(C(N)=O)C(=O)C2(O)C(O)=C3C(=O)c4c(O)ccc(Cl)c4C(C)(O)C3CC12.Cl` (centres undefined), for which the growth inhibition call was “inactive”.

For `COc1cccc2c1C(=O)c1c(O)c3c(c(O)c1C2=O)C[C@](O)(C(=O)CO)C[C@H]3O[C@H]1C[C@@H](N)[C@@H](O)[C@@H](C)O1`, the growth inhibition call is “active”.

For `Nc1nnc(-c2ccno2)o1`, the growth inhibition call is “inactive”.

For `C[C@H]1CN([C@@H](C)CO)C(=O)c2cccc(NC(=O)Nc3ccc(C(F)(F)F)cc3)c2O[C@@H]1CN(C)C(=O)NC1CCCCC1`, the growth inhibition call is “inactive”.

As to `CNC(=O)Cn1cc(Br)cn1`, the growth inhibition call was “inactive”.

Turning to `COc1ccc2c3c([nH]c2c1)[C@@H](CO)N(C[C@]13CN(C1)S(=O)(=O)c1cccs1)C(=O)c1ccccc1`, the growth inhibition call was “inactive”.

In the case of `N=C(N)c1ccc(OCCCCCOc2ccc(C(=N)N)cc2)cc1.O=S(=O)(O)CCO.O=S(=O)(O)CCO`, the growth inhibition call is “active”.

Consider `Cn1c(=O)c2c(nc(SCSc3nc4c(c(=O)n(C)c(=O)n4C)n3C)n2C)n(C)c1=O`, for which the growth inhibition call is “inactive”.

Consider `COC(=O)CC1C(C)(C)C(OC(C)=O)C2CC3=C4CC(=O)OC(c5ccoc5)C4(C)CCC3C1(C)C2=O` (centres undefined), for which the growth inhibition call was “inactive”.

As to `C[C@@H]1CN([C@@H](C)CO)C(=O)c2cc(NC(=O)C3CCCCC3)ccc2O[C@@H](C)CCCCO[C@H]1CN(C)Cc1ccc(C(F)(F)F)cc1`, the growth inhibition call was “inactive”.

As for `CC(=O)NCC1CN(c2ccc(N3CCOCC3)c(F)c2)C(=O)O1` (centres undefined), the growth inhibition call is “active”.

Take `CCCCc1oc2ccc(NS(C)(=O)=O)cc2c1C(=O)c1ccc(OCCCN(CCCC)CCCC)cc1.Cl`: the growth inhibition call is “inactive”.

`OC1(c2ccc(Cl)c(C(F)(F)F)c2)CCN(CCCC(c2ccc(F)cc2)c2ccc(F)cc2)CC1` [listing 2 of 2 here]: the growth inhibition call was “active”.

As to `COc1ccc(NC(=O)N(C)C[C@H]2Oc3ccc(NC(=O)Cn4cnnn4)cc3C(=O)N([C@H](C)CO)C[C@@H]2C)cc1`, the growth inhibition call was “inactive”.

Regarding `CCOC(=O)c1cc2c(c(-c3cccc(Br)c3)n1)[C@@H](CCO[Si](C)(C)C(C)(C)C)N(S(=O)(=O)C(C)(C)C)C2`, the growth inhibition call was “inactive”.

With `C[C@@]12CCC[C@](C)(C(=O)O[C@@H]3O[C@H](CO)[C@@H](O)[C@H](O)[C@H]3O)[C@@H]1CC[C@]13C[C@H](CC[C@@H]12)[C@](O)(CO)C3`, the growth inhibition call is “inactive”.

Consider `COC1C(O)CC(=O)OC(C)CC=CC=CC(O)C(C)CC(CC=O)C1OC1OC(C)C(OC2CC(C)(O)C(OC(=O)CC(C)C)C(C)O2)C(N(C)C)C1O` (centres undefined) [KITASAMYCINS [A1 shown]], for which the growth inhibition call was “active”.

Turning to `C[C@H](CO)N1C[C@H](C)[C@@H](CN(C)Cc2ccc(C(F)(F)F)cc2)OCCCC[C@H](C)Oc2ccc(NC(=O)c3ccccc3)cc2C1=O`, the growth inhibition call was “inactive”.

In the case of `CCCN(C)C[C@@H]1OCCCC[C@@H](C)Oc2ccc(NS(=O)(=O)c3cn(C)cn3)cc2C(=O)N([C@@H](C)CO)C[C@@H]1C`, the growth inhibition call is “inactive”.

Turning to `C[C@@H]1CCCCO[C@@H](CN(C)S(=O)(=O)c2cccs2)[C@H](C)CN([C@H](C)CO)C(=O)c2cc(NC(=O)c3ccccc3)ccc2O1`, the growth inhibition call is “inactive”.

Regarding `Nc1ccc(-n2cc(CCC(=O)NO)nn2)cc1`, the growth inhibition call was “inactive”.

With `Cn1c(=O)c(F)c(Nc2ccc(I)cc2F)c2c(=O)n(C[C@@H](O)CO)cnc21`, the growth inhibition call was “inactive”.

For `CC(=O)OC[C@H]1O[C@H](n2ccc(=O)[nH]c2=O)[C@@H](OC(C)=O)[C@@H]1OC(C)=O`, the growth inhibition call was “inactive”.

`C[C@H](CO)N1C[C@H](C)[C@H](CN(C)C(=O)Nc2ccc(C(F)(F)F)cc2)Oc2ccc(NC(=O)Cn3cnnn3)cc2CC1=O`: the growth inhibition call is “inactive”.

For `OC1(c2ccc(Cl)c(C(F)(F)F)c2)CCN(CCCC(c2ccc(F)cc2)c2ccc(F)cc2)CC1` [listing 1 of 2 here], the growth inhibition call was “inactive”.

For `COc1ccc(C[C@@H](N)C(=O)N[C@@H]2[C@@H](O)[C@@H](n3cnc4c(N(C)C)ncnc43)O[C@@H]2CO)cc1`, the growth inhibition call is “active”.

On to `CC[C@H]1OC(=O)C[C@@H](O)[C@H](C)[C@@H](O[C@@H]2O[C@H](C)C[C@H](N(C)C)[C@H]2O)[C@@H](CC=O)C[C@@H](C)C(=O)/C=C/[C@]2(C)O[C@H]2[C@@H]1C`, for which the growth inhibition call was “active”.

For `O=C(O)CN1C(=O)c2cccc3cccc(c23)C1=O`, the growth inhibition call is “inactive”.

On to `CC(C)NC(=O)N(C)C[C@H]1Oc2ccc(NC(=O)NC3CCCCC3)cc2C(=O)N([C@H](C)CO)C[C@@H]1C`, for which the growth inhibition call is “inactive”.

On to `Cc1ccc(S(=O)(=O)Nc2ccc3c(c2)C(=O)N([C@@H](C)CO)C[C@H](C)[C@@H](CN(C)Cc2ccc(C(F)(F)F)cc2)OCCCC[C@H](C)O3)cc1`, for which the growth inhibition call was “inactive”.

As to `Nc1ccn([C@@H]2O[C@H](CO)[C@@H](O)C2(F)F)c(=O)n1`, the growth inhibition call was “inactive”.

Regarding `Cc1noc(C)c1NC(=O)Nc1ccc2c(c1)C(=O)N([C@@H](C)CO)C[C@H](C)[C@H](CN(C)C(=O)NC1CCCCC1)OCCCC[C@@H](C)O2`, the growth inhibition call was “inactive”.

Consider `O=C1c2ccccc2C(=O)c2c(NCCNCCO)ccc(NCCNCCO)c21`, for which the growth inhibition call was “inactive”.

Take `CC(N)O.Cc1cc(CC(C)CC(C)(C)C)n(O)c(=O)c1` (centres undefined): the growth inhibition call is “active”.

For `COc1ccc2ccccc2c1-c1c(OC)ccc2ccccc12`, the growth inhibition call is “inactive”.

Regarding `Cc1noc(C)c1S(=O)(=O)Nc1ccc2c(c1)C(=O)N([C@H](C)CO)C[C@H](C)[C@@H](CN(C)Cc1ccncc1)O2`, the growth inhibition call was “inactive”.

On to `Cc1noc(C)c1NC(=O)Nc1cccc2c1O[C@H](CN(C)C(=O)Nc1ccc(C(F)(F)F)cc1)[C@H](C)CN([C@H](C)CO)C2=O`, for which the growth inhibition call was “inactive”.

Regarding `CO[C@H](CN(C)C(=O)Nc1ccc(C(F)(F)F)cc1)[C@H](C)CN(Cc1ccccc1Cl)[C@@H](C)CO`, the growth inhibition call is “inactive”.

For the compound `Cc1noc(C)c1NC(=O)Nc1ccc2c(c1)C(=O)N([C@@H](C)CO)C[C@@H](C)[C@H](CN(C)C(=O)Nc1ccc(F)cc1)OCCCC[C@@H](C)O2`, the growth inhibition call is “inactive”.

For the compound `COc1ccc(NC(=O)N(C)C[C@@H]2Oc3ccc(NC(=O)CCN4CCOCC4)cc3C(=O)N([C@H](C)CO)C[C@H]2C)cc1`, the growth inhibition call is “inactive”.

On to `O=C(N[C@@H](c1ccccc1)c1ccc2ccccc2n1)C1CCN(CCOc2ccc(Cl)cc2)CC1`, for which the growth inhibition call is “active”.

In the case of `Cc1noc(C)c1NC(=O)N(C)C[C@@H]1Oc2ccc(NC(=O)Nc3ccc(C(F)(F)F)cc3)cc2C(=O)N([C@H](C)CO)C[C@@H]1C`, the growth inhibition call is “inactive”.
